The values that follow come from PubChem BioAssay (Tox21).

Structures are written as SMILES. A number with no mark means an inactive call. The source made the active and inactive calls. Calls follow the shape of the dose curve; as a rule, active = well fitted curve in the direction sought with a large enough effect in the repeat runs; inconclusive = weak or mixed curves; inactive = flat fitted curve, though single readings scatter.
% is scaled to controls: 0 for no effect and ±100 for the full control effect.

A short description of the assay: qHTS assay to test for compound auto fluorescence at 460 nm (blue) in HEK293 cells (AID 720678). The conditions noted are these: blue autofluorescence 405/460 nm; series mostly up to 91.3 µM; fluorescence, % of triamterene: at the top concentration. The text has this: National Center for Advancing Translational Sciences [NCATS]
NIH Chemical Genomics Center [NCGC]
U.S. Environmental Protection Agency [EPA]
National Institutes of Environmental Health Sciences [NIEHS]
National Toxicology Program [NTP]
U.S. Food and Drug Administration [FDA]
Compound auto fluorescence often interferes with screening of the compound library against various biological targets and signaling pathways. Some of these compounds may have fluorophoric properties. Such properties may interfere with the assay outputs resulting in false positives and/or negatives. To decrease such complications and ensure the compound activities are relevant in terms of biological response, the Tox21 10K compound library was screened for auto fluorescence.
From the fluorophores used as reporter signals in our screening assays, the auto fluorescence equivalencies of compounds against three fluorophores have been evaluated: Triamterene, Fluorescein and Rose Bengal sodium for blue, green and red fluorescence, respectively. The fluorescence intensities were measured using Excitation/Emission wavelengths at 405/460nm, 485/535nm and 540/590nm for blue, green and red labels, respectively. This assay includes the blue fluorescence data.
Tox21 Assay Protocol Summary:
2,000 HEK293 cells in 5 uL of culture medium containing 10% dialyzed FBS per well were dispensed into black wall/clear bottom 1536-well plates using a Multidrop Combi Dispenser (Thermo Scientific). The assay plates were incubated for 4-5 hr at 37C to allow cell attachment to the well bottom, followed by the transfer of 23 nL compound or DMSO vehicle by a pintool work station (Kalypsys, San Diego, CA). After the assay plates were incubated overnight at 37C and 5% CO2, fluorescence intensities in the assay plates were measured by an Envision (PerkinElmer, Shelton, CT) plate reader using three labels for measuring blue, green and red fluorescence at […] 460, 535 and 590nm respectively.
(Quantitative high-throughput screening tests each substance at several concentrations.)
Consider `CCO/C=C1\N=C(c2ccccc2)OC1=O`, for which the “fluorescence, % of triamterene” value is -0.0841%.

As for `CC(C)c1cc(C(C)C)cc(C(C)C)c1`, the “fluorescence, % of triamterene” value was -0.179%.

In the case of `C=CCON/C(CCC)=C1\C(=O)CC(C)(C)C(C(=O)OC)=C1O`, the “fluorescence, % of triamterene” value was 0.0235%.

In the case of `O=C1CC2(CCCC2)CC(=O)N1CCNCC1COc2ccccc2O1` (stereo not given), the “fluorescence, % of triamterene” value was 0.0809% [at 46 µM].

For `O=P(O)(O)C(O)(Cc1cccnc1)P(=O)(O)O`, the “fluorescence, % of triamterene” value was -0.0244% [at 46 µM].

Take `CCC(=O)OCCOc1ccccc1`: the “fluorescence, % of triamterene” value is -0.0671%.

`CC(O)C(CO)C(C)O` (stereo not given): the “fluorescence, % of triamterene” value was 0.073% [at 95.7 µM].

`CCO[Si](CC(C)C)(OCC)OCC`: the “fluorescence, % of triamterene” value was -0.0775%.

With `COC(=O)N/N=C/c1c[n+]([O-])c2ccccc2[n+]1[O-]`, the “fluorescence, % of triamterene” value is 0.0056% [at 46 µM].

`CN(C)c1cc(NC(=O)CNC(C)(C)C)c(O)c2c1C[C@H]1C[C@H]3[C@H](N(C)C)C(=O)C(C(N)=O)=C(O)[C@@]3(O)C(=O)C1=C2O`: the “fluorescence, % of triamterene” value is 0.0928% [at 46 µM].

Take `NC[C@H]1O[C@H](O[C@H]2[C@H](O)[C@@H](O[C@H]3O[C@H](CO)[C@@H](O)[C@H](N)[C@H]3O)[C@H](N)C[C@@H]2N)[C@H](N)[C@@H](O)[C@@H]1O`: the compound was called inactive.

On to `C[C@@H](CN1CC(=O)NC(=O)C1)N1CC(=O)NC(=O)C1`, for which the “fluorescence, % of triamterene” value is -0.0337% [at 46 µM].

Regarding `Cc1ccccc1C#N`, the “fluorescence, % of triamterene” value is 0.0045%.

On to `COc1cc(NS(=O)(=O)c2ccc(N)cc2)ncn1`, for which the fluorescence, % of triamterene is -0.148% [at 18.6 µM].

Consider `CCOC(=O)CC(C(C)=O)C(C)=O`, for which the “fluorescence, % of triamterene” value was 0.15%.

Turning to `CC(CC(=O)Cl)CC(C)(C)C` (stereo not given), the “fluorescence, % of triamterene” value was -0.0398%.

Take `Cc1ccc(OC(=O)CC(C)C)cc1`: the “fluorescence, % of triamterene” value is -0.0242%.

Turning to `N[C@H]1C(O)O[C@H](CO)[C@@H](O)[C@@H]1O` (stereo not given in full), the “fluorescence, % of triamterene” value was 0.137% [at 46 µM].

Turning to `CCCCCCCCCCCCCCCC(=O)OC`, the fluorescence, % of triamterene was 0.179% [at 18.6 µM].

`CC(C)C(C)C`: the “fluorescence, % of triamterene” value was 0.0309%.

Turning to `COC(=O)C(c1ccccc1Cl)N1CCc2sccc2C1` (stereo not given), the “fluorescence, % of triamterene” value is -0.0758% [at 46 µM].

With `CCOC(=O)[C@H](CCc1ccccc1)N[C@H]1CS[C@H](c2cccs2)CN(CC(=O)O)C1=O`, the “fluorescence, % of triamterene” value is -0.0312% [at 46 µM].

Turning to `CC(C)(C)C(=O)CC(=O)C(C)(C)C`, the “fluorescence, % of triamterene” value was 0.0048% [at 95.7 µM].

As for `CCCCC(CC)CCC(CC(C)C)OS(=O)(=O)O` (stereo not given), the call was inactive.

`CN(C)CCC[C@@]1(c2ccc(F)cc2)OCc2cc(C#N)ccc21`: the “fluorescence, % of triamterene” value was -0.291% [at 46 µM].

On to `CCNC(=O)C(C)OC(=O)Nc1ccccc1` (stereo not given), for which the “fluorescence, % of triamterene” value was 0.0058%.

For `O=C1Nc2ccccc2C1=O`, the “fluorescence, % of triamterene” value is 1.23%.

For the compound `CCCCCCCCCCCCCCCC/C=C/C1CC(=O)OC1=O` (stereo not given), the “fluorescence, % of triamterene” value is 0.0059% [at 46 µM].

In the case of `COC(=O)/C=C(\C)CCC=C(C)C`, the “fluorescence, % of triamterene” value was 0.0949%.

As for `CC(=O)Oc1ccc(C(C)=O)cc1`, the “fluorescence, % of triamterene” value was -0.0052% [at 95.7 µM].

In the case of `CC(C)(C)NCC(O)COc1cccc2c1CCC(=O)N2` (stereo not given), the fluorescence, % of triamterene was 0.0079% [at 18.6 µM].

Turning to `COc1cc(OC)cc(OC)c1`, the “fluorescence, % of triamterene” value is -0.0016% [at 46 µM].

Consider `CCN1CCN(C(=O)N[C@@H](C(=O)N[C@@H]2C(=O)N3[C@@H]2SC(C)(C)[C@H]3C(=O)O)c2ccccc2)C(=O)C1=O`, for which the “fluorescence, % of triamterene” value is -0.0255% [at 46 µM].

With `CC1(C)CC(N)CC(C)(C)N1`, the “fluorescence, % of triamterene” value is -0.001%.

With `C/C(Cl)=C/CCl`, the “fluorescence, % of triamterene” value was -0.334% [at 95.7 µM].

Take `NC(=O)CC[C@@H](N)C(=O)O`: the “fluorescence, % of triamterene” value is 0.0945% [at 46 µM].

For `O=Cc1ccccc1S(=O)(=O)O`, the “fluorescence, % of triamterene” value is 0.0245%.

As for `Cc1cc(C)c(C)c(C)c1`, the “fluorescence, % of triamterene” value is 0.0124%.

`CC/C=C/CCCCCCCCCCOC(C)=O`: the “fluorescence, % of triamterene” value is -0.0322%.

As for `O=C(O)COc1ccc2ccccc2c1`, the “fluorescence, % of triamterene” value was -0.0256%.
